Test results reported in PMC8384837, “Expanding the binding specificity for RNA recognition by a PUF domain”.
Numbering of substitutions follows the chain as printed.

Key:
Assay in all cases: yeast three-hybrid, YBZ-1, SC-Leu-His + 0.5 mM 3-AT, 4 days
Details in all cases: tags: N-Gal4 AD-HA kept; label: inside an RPR1-promoter hybrid RNA with tandem MS2 sites; ssRNA
PUM1 PUF domain R4-EHR = PUM1 PUF domain R4-EHR (Homo sapiens, UniProt Q14671 828-1176, N971E;Q975R)
Outline: (§1)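 Sequencing with Illumina followed PCR amplification of the repeat regions from transformants grown four days on SC-Leu (input) or SC-Leu-His + 0.5 mM 3-AT (selection). The transformants were strain YBZ-1 with a LexA–MS2 coat fusion and a HIS3 reporter, carrying Pumilio-1 PUF domain libraries and matching RNA elements. The interaction score is the log change in variant frequency from input to selection, computed in log2 with a pseudocount of 1 for absent variants.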

PUM1 PUF domain R7-RFP = PUM1 PUF domain R7-RFP (Homo sapiens, UniProt Q14671 828-1176, S1079R;N1080F;E1083P)
Outline: as §1

PUM1 PUF domain R5-SQS = PUM1 PUF domain R5-SQS (Homo sapiens, UniProt Q14671 828-1176, C1007S;R1008Q;Q1011S)
Outline: as §1

PUM1 PUF domain R6-VYM = target: T1, PUM1 PUF domain R6-VYM (Homo sapiens, UniProt Q14671 828-1176, N1043V;Q1047M)
T1 sequence: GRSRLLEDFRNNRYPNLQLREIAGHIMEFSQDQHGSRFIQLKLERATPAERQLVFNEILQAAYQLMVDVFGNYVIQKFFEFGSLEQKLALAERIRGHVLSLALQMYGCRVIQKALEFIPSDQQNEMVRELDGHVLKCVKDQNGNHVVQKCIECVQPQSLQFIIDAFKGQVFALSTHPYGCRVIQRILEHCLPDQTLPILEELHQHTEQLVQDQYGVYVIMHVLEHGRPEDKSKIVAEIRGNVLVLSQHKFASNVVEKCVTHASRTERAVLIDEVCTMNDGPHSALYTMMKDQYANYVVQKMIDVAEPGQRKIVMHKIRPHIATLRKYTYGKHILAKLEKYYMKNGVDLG
Outline: as §1

PUM1 PUF domain R3-DFE = PUM1 PUF domain R3-DFE (Homo sapiens, UniProt Q14671 828-1176, C935D;R936F;Q939E)
Outline: as §1

PUM1 PUF domain R6-NRQ = target: T2, PUM1 PUF domain R6-NRQ (Homo sapiens, UniProt Q14671 828-1176, Y1044R)
T2 sequence: T1 sequence with V216N, Y217R, M220Q
Outline: as §1

PUM1 PUF domain R8-KFH = PUM1 PUF domain R8-KFH (Homo sapiens, UniProt Q14671 828-1176, N1122K;Y1123F;Q1126H)
Outline: as §1

PUM1 PUF domain R6-FYR = target: T3, PUM1 PUF domain R6-FYR (Homo sapiens, UniProt Q14671 828-1176, N1043F;Q1047R)
T3 sequence: T1 sequence with V216F, M220R
Outline: as §1

PUM1 PUF domain R3-LYQ = PUM1 PUF domain R3-LYQ (Homo sapiens, UniProt Q14671 828-1176, C935L;R936Y)
Outline: as §1

PUM1 PUF domain R4-SCM = PUM1 PUF domain R4-SCM (Homo sapiens, UniProt Q14671 828-1176, N971S;H972C;Q975M)
Outline: as §1

PUM1 PUF domain R3-RPS = PUM1 PUF domain R3-RPS (Homo sapiens, UniProt Q14671 828-1176, C935R;R936P;Q939S)
Outline: as §1

PUM1 PUF domain R8-KWW = PUM1 PUF domain R8-KWW (Homo sapiens, UniProt Q14671 828-1176, N1122K;Y1123W;Q1126W)
Outline: as §1

PUM1 PUF domain R1-RVQ = PUM1 PUF domain R1-RVQ (Homo sapiens, UniProt Q14671 828-1176, S863R;R864V)
Outline: as §1

PUM1 PUF domain R2-GFD = PUM1 PUF domain R2-GFD (Homo sapiens, UniProt Q14671 828-1176, N899G;Y900F;Q903D)
Outline: as §1

PUM1 PUF domain R5-RSR = PUM1 PUF domain R5-RSR (Homo sapiens, UniProt Q14671 828-1176, C1007R;R1008S;Q1011R)
Outline: as §1

PUM1 PUF domain R5-GKD = PUM1 PUF domain R5-GKD (Homo sapiens, UniProt Q14671 828-1176, C1007G;R1008K;Q1011D)
Outline: as §1

PUM1 PUF domain R5-GCR = PUM1 PUF domain R5-GCR (Homo sapiens, UniProt Q14671 828-1176, C1007G;R1008C;Q1011R)
Outline: as §1

PUM1 PUF domain R1-KAS = PUM1 PUF domain R1-KAS (Homo sapiens, UniProt Q14671 828-1176, S863K;R864A;Q867S)
Outline: as §1

PUM1 PUF domain R4-VHH = PUM1 PUF domain R4-VHH (Homo sapiens, UniProt Q14671 828-1176, N971V;Q975H)
Outline: as §1

PUM1 PUF domain R8-PYH = PUM1 PUF domain R8-PYH (Homo sapiens, UniProt Q14671 828-1176, N1122P;Q1126H)
Outline: as §1

GGCUAGAACUAGUGGAUCCCCCGGCGCCCGGCGGCUCGAGCCCGGGUAAGUGUAUAUAGUCUGCAUGCCGCCGGGCGCCAUGCCUGCAGGUCGACUCUAGAAAACAUG
binding signal (PUM1 PUF domain R4-EHR): 3.83 log2 enrichment (interaction score)

GGCUAGAACUAGUGGAUCCCCCGGCGCCCGGCGGCUCGAGCCCGGGUAAGUCUAAAUAGUCUGCAUGCCGCCGGGCGCCAUGCCUGCAGGUCGACUCUAGAAAACAUG
binding signal (PUM1 PUF domain R7-RFP): 5.14 log2 enrichment (interaction score)

GGCUAGAACUAGUGGAUCCCCCGGCGCCCGGCGGCUCGAGCCCGGGUAAGUGUGAAUAGUCUGCAUGCCGCCGGGCGCCAUGCCUGCAGGUCGACUCUAGAAAACAUG
binding signal (PUM1 PUF domain R5-SQS): 3.19 log2 enrichment (interaction score)

GGCUAGAACUAGUGGAUCCCCCGGCGCCCGGCGGCUCGAGCCCGGGUAAGUGUAAAUAGUCUGCAUGCCGCCGGGCGCCAUGCCUGCAGGUCGACUCUAGAAAACAUG
binding signal (PUM1 PUF domain R6-VYM): 2.8 log2 enrichment (interaction score)
binding signal (PUM1 PUF domain R3-DFE): 2.28 log2 enrichment (interaction score)
binding signal (PUM1 PUF domain R6-NRQ): 7.58 log2 enrichment (interaction score)
binding signal (PUM1 PUF domain R8-KFH): 2.89 log2 enrichment (interaction score)
binding signal (PUM1 PUF domain R6-FYR): 4.96 log2 enrichment (interaction score)
binding signal (PUM1 PUF domain R3-LYQ): 3.33 log2 enrichment (interaction score)
binding signal (PUM1 PUF domain R4-SCM): 2.65 log2 enrichment (interaction score)
binding signal (PUM1 PUF domain R3-RPS): 0.42 log2 enrichment (interaction score)
binding signal (PUM1 PUF domain R8-KWW): 3.43 log2 enrichment (interaction score)

GGCUAGAACUAGUGGAUCCCCCGGCGCCCGGCGGCUCGAGCCCGGGUAAGUGUAAAUCGUCUGCAUGCCGCCGGGCGCCAUGCCUGCAGGUCGACUCUAGAAAACAUG
binding signal (PUM1 PUF domain R1-RVQ): 4.56 log2 enrichment (interaction score)

GGCUAGAACUAGUGGAUCCCCCGGCGCCCGGCGGCUCGAGCCCGGGUAAGUGUAAAGAGUCUGCAUGCCGCCGGGCGCCAUGCCUGCAGGUCGACUCUAGAAAACAUG
binding signal (PUM1 PUF domain R2-GFD): 4.7 log2 enrichment (interaction score)

GGCUAGAACUAGUGGAUCCCCCGGCGCCCGGCGGCUCGAGCCCGGGUAAGUGAAAAUAGUCUGCAUGCCGCCGGGCGCCAUGCCUGCAGGUCGACUCUAGAAAACAUG
binding signal (PUM1 PUF domain R6-VYM): 6.6 log2 enrichment (interaction score)

GGCUAGAACUAGUGGAUCCCCCGGCGCCCGGCGGCUCGAGCCCGGGUAAGUGUCAAUAGUCUGCAUGCCGCCGGGCGCCAUGCCUGCAGGUCGACUCUAGAAAACAUG
binding signal (PUM1 PUF domain R5-RSR): 4.48 log2 enrichment (interaction score)
binding signal (PUM1 PUF domain R5-GKD): 2.2 log2 enrichment (interaction score)
binding signal (PUM1 PUF domain R5-GCR): 5.08 log2 enrichment (interaction score)

GGCUAGAACUAGUGGAUCCCCCGGCGCCCGGCGGCUCGAGCCCGGGUAAGUGUAAUUAGUCUGCAUGCCGCCGGGCGCCAUGCCUGCAGGUCGACUCUAGAAAACAUG
binding signal (PUM1 PUF domain R3-RPS): 3.4 log2 enrichment (interaction score)

GGCUAGAACUAGUGGAUCCCCCGGCGCCCGGCGGCUCGAGCCCGGGUAAGUGUAAAUUGUCUGCAUGCCGCCGGGCGCCAUGCCUGCAGGUCGACUCUAGAAAACAUG
binding signal (PUM1 PUF domain R1-KAS): 3.9 log2 enrichment (interaction score)
binding signal (PUM1 PUF domain R1-RVQ): 4.43 log2 enrichment (interaction score)

GGCUAGAACUAGUGGAUCCCCCGGCGCCCGGCGGCUCGAGCCCGGGUAAGUGUACAUAGUCUGCAUGCCGCCGGGCGCCAUGCCUGCAGGUCGACUCUAGAAAACAUG
binding signal (PUM1 PUF domain R4-VHH): 5.04 log2 enrichment (interaction score)
binding signal (PUM1 PUF domain R4-EHR): 3 log2 enrichment (interaction score)
binding signal (PUM1 PUF domain R4-SCM): 3.79 log2 enrichment (interaction score)

GGCUAGAACUAGUGGAUCCCCCGGCGCCCGGCGGCUCGAGCCCGGGUAAGCGUAAAUAGUCUGCAUGCCGCCGGGCGCCAUGCCUGCAGGUCGACUCUAGAAAACAUG
binding signal (PUM1 PUF domain R8-PYH): 3.67 log2 enrichment (interaction score)
binding signal (PUM1 PUF domain R8-KFH): 3.24 log2 enrichment (interaction score)
binding signal (PUM1 PUF domain R8-KWW): 5.85 log2 enrichment (interaction score)

GGCUAGAACUAGUGGAUCCCCCGGCGCCCGGCGGCUCGAGCCCGGGUAAGUGUUAAUAGUCUGCAUGCCGCCGGGCGCCAUGCCUGCAGGUCGACUCUAGAAAACAUG
binding signal (PUM1 PUF domain R5-RSR): 3.79 log2 enrichment (interaction score)
binding signal (PUM1 PUF domain R5-GKD): 3.71 log2 enrichment (interaction score)
binding signal (PUM1 PUF domain R5-GCR): 3.22 log2 enrichment (interaction score)
